According to PubChem BioAssay:
For some assays here: Entries with a potency or affinity are not part of this list. Calls of active or inactive are those of the source.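 How the source made its calls, unless noted: active means membrane potential signal rise above negative control mean plus 3 SD in both duplicates, also active in the earlier TRPC4 screen; inactive means the rest.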

Key:
[1] = test system: TRPC4 beta (transient receptor potential cation channel C4), mouse; experiment: activators of mouse TRPC4 channel, confirmation, cell-based, Fluo4 calcium, HEK293 TRPC4beta/mu-opioid, duplicates, 10 µM (AID 2426;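 active means fluorescence ratio normalized to control raised more than 50% in primary screen plus both repeat runs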); details: Fluo4 calcium fluorescence, at 10 µM; hits give high values
[2] = test system: transient receptor potential cation channel C4 beta (TRPC4), mouse; experiment: activators of mouse TRPC4 channel, confirmation, cell-based, second round, Fluo4, HEK293 TRPC4beta/mu-opioid, 1 µM (AID 2461;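 active means primary screen active and over 50% activation in each of two duplicate runs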); details: Fluo4 calcium fluorescence, at 1 µM; hits give high values
[3] = test system: TRPC4 (transient receptor potential cation channel C4 beta), mouse; experiment: positive allosteric modulators of mouse TRPC4, confirmation, cell-based, second round, Fluo-4, HEK293 TRPC4beta/mu-opioid, 1 µM (AID 2554;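 active means primary screen hit whose fluorescence ratio, in both repeats, exceeds the weak agonist control mean by 3 SD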); details: DAMGO EC20, Fluo-4 calcium flux, at 1 µM; hits give high values
[4] = test system: TRPC4 beta (transient receptor potential cation channel C4), mouse; experiment: positive allosteric modulators of mouse TRPC4, confirmation, cell-based, Fluo-4, HEK293 TRPC4beta/mu-opioid (AID 2555;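 active means primary screen hit whose calcium fluorescence ratio, in both repeats, exceeds the weak agonist control mean by 3 SD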); details: DAMGO EC20, Fluo-4 calcium flux, at 10 µM; hits give high values
[5] = biological target: Short transient receptor potential channel 4 (Mus musculus) (UniProt Q9QUQ5); experiment: inhibitors of mouse TRPC4 channel, confirmation, cell-based, Fluo4, HEK293 TRPC4beta/mu-opioid (AID 2636;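 active means calcium signal cut by more than 3 SD below the full-agonist control yet still positive, in both repeats and the earlier primary screen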); details: DAMGO, Fluo4 calcium flux, at 10 µM; hits give high values
[6] = biological target: Short transient receptor potential channel 4 (Mus musculus) (UniProt Q9QUQ5); experiment: inhibitors of mouse TRPC4 channel, confirmation, cell-based, second round, Fluo4, HEK293 TRPC4beta/mu-opioid, 1 µM (AID 2637;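 active means calcium signal ratio cut to more than 3 SD under the fully stimulated control mean yet still positive, in both repeats and the primary screen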;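 on inhibition: percent of integrated ratio relative to wells lacking test compound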); details: Fluo4 calcium flux, DAMGO, at 1 µM; hits give high values
[7] = biological target: Short transient receptor potential channel 4 (Mus musculus) (UniProt Q9QUQ5); experiment: mouse TRPC4 channel activators, dose response, cell-based, HEK293 TRPC4/mu-opioid, Fluo-4 calcium (AID 434937;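 active means primary screen activator hit with a dose response curve and TRPC4 channel activation at any tested dose; inactive means no activation, no dose response, or not a primary hit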)
[8] = biological target: Short transient receptor potential channel 4 (Mus musculus) (UniProt Q9QUQ5); experiment: TRPC4 positive allosteric modulators, dose response, cell-based, HEK293 TRPC4/mu-opioid, Fluo-4 calcium, EC20 DAMGO (AID 434941;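 active means earlier screen potentiator hit that boosts the TRPC4 ion channel at some dose, with a dose response; inactive means no potentiation, no dose response, or not a prior hit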;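 further: calcium entry triggered by an EC20 dose of DAMGO at the co-expressed mu-opioid receptor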)
[9] = biological target: Short transient receptor potential channel 6 (Mus musculus) (UniProt Q61143); experiment: inhibition of mouse TRPC6 channel, confirmation, selectivity assay for TRPC4 inhibitor project, cell-based, HEK293, membrane potential dye, duplicate (AID 434948;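 active means active in primary screen and both duplicates, each dropping signal beyond three positive-control SD with fluorescence still positive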); details: HEK293 TRPC6, membrane potential dye fluorescence, at 10 µM, stimulated with maximal-effect acetylcholine; hits give high values
[10] = biological target: Short transient receptor potential channel 6 (Mus musculus) (UniProt Q61143); experiment: activation of mouse TRPC6 channel, confirmation, selectivity assay for TRPC4 activator project, cell-based, HEK293, membrane potential dye, duplicate (AID 434950); details: HEK293 TRPC6, membrane potential fluorescence, at 10 µM; hits give high values
[11] = biological target: Short transient receptor potential channel 6 (Mus musculus) (UniProt Q61143); experiment: TRPC6 potentiation by TRPC4 potentiator hits, confirmation, selectivity assay for TRPC4 potentiator project, HEK293 cells, membrane potential dye, duplicate (AID 434952;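 active means compound raising the membrane signal above positive-control mean plus 3 SD in both repeats, and a primary screen hit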); details: HEK293 TRPC6, membrane potential dye fluorescence, at 10 µM, maximal acetylcholine added after compound; hits give high values
[12] = biological target: Short transient receptor potential channel 4 (Mus musculus) (UniProt Q9QUQ5); experiment: calcium flux activators in TRPC4/5HT1a cells, counter-screen for TRPC4 activator project, cell-based, second counter screen, HEK293 TRPC4/5HT1a, Fluo-4 (AID 434977;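 active means calcium signal rise above buffer-control mean plus 5 SD in both duplicates, and also a hit in the primary screen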); details: Fluo-4 calcium flux, at 10 µM; hits give high values
[13] = calcium flux inhibitors in TRPC4/5HT1a cells, confirmation, counter-screen for TRPC4 inhibitor project, cell-based, second counter screen, HEK293 TRPC4/5HT1a, Fluo-4 (AID 434978;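 active means primary screen active whose calcium signal fell more than 3 SD beyond the full-serotonin control mean in both duplicate plates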;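 on outcome: serotonin given first at submaximal then at maximal dose after compound preincubation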); details: Fluo-4 calcium flux, at 10 µM, serotonin added to trigger calcium flux; hits give high values
[14] = test system: TRPC4 (mouse), co-expressed with 5HT1a in HEK293; experiment: calcium flux potentiators in TRPC4/5HT1a cells, confirmation, counter-screen for TRPC4 potentiator project, cell-based, second counter screen, HEK293 TRPC4/5HT1a, Fluo-4 (AID 434979;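 active means signal rise over 3 SD above mean of control wells given weak agonist, in both repeats and first screen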); details: Fluo-4 calcium flux, at 10 µM, serotonin added at its EC20 dose; hits give high values
[15] = calcium flux activation in mu-opioid HEK293 cells, confirmation, counter-screen for TRPC4 activator project, cell-based, HEK293 mu-opioid receptor line (AID 449723;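 active means hit in primary screen, with calcium signal over 5 SD above buffer well mean in both duplicates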;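 further: counter screen cells carry the mu-opioid receptor alone and lack TRPC4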); details: Fluo-4 calcium fluorescence, at 10 µM; hits give high values
[16] = calcium flux enhancement in mu-opioid HEK293 cells, confirmation, counter-screen for TRPC4 allosteric potentiator project, cell-based, HEK293 mu-opioid receptor line (AID 449724;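 active means calcium signal rise more than 3 SD above the low-dose agonist control mean, in both duplicate plates and the primary screen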); details: Fluo-4 calcium flux, at 10 µM, compound added before EC20 DAMGO stimulus; hits give high values
[17] = thallium flux activation in parental CHO cells, counter-screen for KCNQ1 potentiator project (AID 493006;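 active means duplicate-averaged activation above buffer control mean plus 5 SD of those controls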;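 on activation: fluorescence ratio of max minus min over baseline after K+ and Tl+ depolarization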); details: parental CHO-K1 cells, FluxOR thallium flux, at 10 µM; hits give high values
[18] = biological target: Potassium voltage-gated channel subfamily KQT member 1 (Homo sapiens) (UniProt P51787); experiment: KCNQ1 potassium channel potentiators, confirmation, FluxOR thallium flux, CHO cells, duplicates (AID 493007;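 active means potentiation averaged over duplicate wells exceeding buffer-only control mean by more than 3 SD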;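 on outcome: cells depolarized by a potassium plus thallium sulfate stimulus after compound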;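 on potentiation: 0% = buffer-only wells and 100% = R-L3 activator control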); details: KCNQ1 cell line, FluxOR thallium flux fluorescence, at 10 µM; hits give high values, % of reference activator effect, buffer zero
[19] = biological target: Potassium voltage-gated channel subfamily KQT member 2 (Rattus norvegicus) (UniProt O88943); experiment: rat KCNQ2 channel potentiation, selectivity assay for KCNQ1 potentiator project, KCNQ2-CHO-K1 cells (AID 493009;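 active means mean duplicate potentiation above the buffer control mean plus 5 SD of buffer wells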;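 further: assay conditions were tuned for KCNQ1 rather than KCNQ2 modulators; signal is max minus min fluorescence divided by baseline after thallium stimulus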); details: FluxOR thallium flux fluorescence, at 10 µM; hits give high values, scaled: buffer 0, activator control 100
[20] = biological target: Short transient receptor potential channel 4 (Mus musculus) (UniProt Q9QUQ5); experiment: mouse TRPC4 channel inhibitors, dose response, cell-based, HEK293 TRPC4/mu-opioid, Fluo-4 calcium (AID 434942;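 active means primary screen inhibitor hit that blocks the TRPC4 channel at some tested dose, yielding a dose curve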)

Potassium voltage-gated channel subfamily KQT member 1 (Homo sapiens), sequence (P51787 whole entry, looked up): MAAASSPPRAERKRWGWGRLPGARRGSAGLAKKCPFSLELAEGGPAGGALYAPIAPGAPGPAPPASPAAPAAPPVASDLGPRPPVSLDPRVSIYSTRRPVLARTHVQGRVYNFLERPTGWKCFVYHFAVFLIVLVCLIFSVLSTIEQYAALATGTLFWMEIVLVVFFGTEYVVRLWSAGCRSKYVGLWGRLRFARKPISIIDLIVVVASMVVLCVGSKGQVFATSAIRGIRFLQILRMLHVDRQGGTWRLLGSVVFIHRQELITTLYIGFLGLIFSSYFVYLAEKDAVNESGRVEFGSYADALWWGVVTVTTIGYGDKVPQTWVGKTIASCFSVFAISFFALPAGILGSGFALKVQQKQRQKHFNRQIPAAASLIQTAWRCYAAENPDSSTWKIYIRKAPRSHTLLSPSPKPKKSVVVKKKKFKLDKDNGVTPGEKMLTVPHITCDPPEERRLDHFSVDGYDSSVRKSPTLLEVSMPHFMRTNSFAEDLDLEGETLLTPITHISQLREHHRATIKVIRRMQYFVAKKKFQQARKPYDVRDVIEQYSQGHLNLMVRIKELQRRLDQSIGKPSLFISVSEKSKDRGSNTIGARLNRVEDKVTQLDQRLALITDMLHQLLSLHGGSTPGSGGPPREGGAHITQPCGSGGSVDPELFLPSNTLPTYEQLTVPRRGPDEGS
Short transient receptor potential channel 4 (Mus musculus), sequence (Q9QUQ5 whole entry, looked up): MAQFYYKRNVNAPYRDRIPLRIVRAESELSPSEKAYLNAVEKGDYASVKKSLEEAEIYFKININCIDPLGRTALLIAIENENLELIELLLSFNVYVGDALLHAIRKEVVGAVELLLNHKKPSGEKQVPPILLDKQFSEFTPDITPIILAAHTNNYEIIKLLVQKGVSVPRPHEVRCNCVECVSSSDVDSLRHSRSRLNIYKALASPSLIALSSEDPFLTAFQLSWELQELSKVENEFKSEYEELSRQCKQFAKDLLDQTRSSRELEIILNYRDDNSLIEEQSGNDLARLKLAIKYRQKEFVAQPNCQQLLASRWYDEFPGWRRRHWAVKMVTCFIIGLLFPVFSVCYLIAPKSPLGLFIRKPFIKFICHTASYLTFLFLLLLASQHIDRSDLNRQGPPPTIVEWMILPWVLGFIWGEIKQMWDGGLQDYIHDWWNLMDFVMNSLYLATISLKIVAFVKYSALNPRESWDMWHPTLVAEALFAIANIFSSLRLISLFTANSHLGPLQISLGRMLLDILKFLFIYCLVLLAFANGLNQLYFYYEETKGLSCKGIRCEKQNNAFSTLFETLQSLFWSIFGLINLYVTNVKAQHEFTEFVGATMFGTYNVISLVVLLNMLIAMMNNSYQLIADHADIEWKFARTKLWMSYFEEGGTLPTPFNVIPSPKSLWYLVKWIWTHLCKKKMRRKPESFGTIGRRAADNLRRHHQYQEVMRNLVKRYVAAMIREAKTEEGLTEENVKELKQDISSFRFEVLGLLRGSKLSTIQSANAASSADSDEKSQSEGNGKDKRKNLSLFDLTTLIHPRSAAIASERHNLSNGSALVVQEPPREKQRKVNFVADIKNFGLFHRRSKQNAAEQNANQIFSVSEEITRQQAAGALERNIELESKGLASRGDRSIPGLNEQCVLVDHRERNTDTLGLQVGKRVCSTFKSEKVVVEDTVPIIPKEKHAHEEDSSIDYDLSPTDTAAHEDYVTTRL
Short transient receptor potential channel 6 (Mus musculus), sequence (Q61143 whole entry, looked up): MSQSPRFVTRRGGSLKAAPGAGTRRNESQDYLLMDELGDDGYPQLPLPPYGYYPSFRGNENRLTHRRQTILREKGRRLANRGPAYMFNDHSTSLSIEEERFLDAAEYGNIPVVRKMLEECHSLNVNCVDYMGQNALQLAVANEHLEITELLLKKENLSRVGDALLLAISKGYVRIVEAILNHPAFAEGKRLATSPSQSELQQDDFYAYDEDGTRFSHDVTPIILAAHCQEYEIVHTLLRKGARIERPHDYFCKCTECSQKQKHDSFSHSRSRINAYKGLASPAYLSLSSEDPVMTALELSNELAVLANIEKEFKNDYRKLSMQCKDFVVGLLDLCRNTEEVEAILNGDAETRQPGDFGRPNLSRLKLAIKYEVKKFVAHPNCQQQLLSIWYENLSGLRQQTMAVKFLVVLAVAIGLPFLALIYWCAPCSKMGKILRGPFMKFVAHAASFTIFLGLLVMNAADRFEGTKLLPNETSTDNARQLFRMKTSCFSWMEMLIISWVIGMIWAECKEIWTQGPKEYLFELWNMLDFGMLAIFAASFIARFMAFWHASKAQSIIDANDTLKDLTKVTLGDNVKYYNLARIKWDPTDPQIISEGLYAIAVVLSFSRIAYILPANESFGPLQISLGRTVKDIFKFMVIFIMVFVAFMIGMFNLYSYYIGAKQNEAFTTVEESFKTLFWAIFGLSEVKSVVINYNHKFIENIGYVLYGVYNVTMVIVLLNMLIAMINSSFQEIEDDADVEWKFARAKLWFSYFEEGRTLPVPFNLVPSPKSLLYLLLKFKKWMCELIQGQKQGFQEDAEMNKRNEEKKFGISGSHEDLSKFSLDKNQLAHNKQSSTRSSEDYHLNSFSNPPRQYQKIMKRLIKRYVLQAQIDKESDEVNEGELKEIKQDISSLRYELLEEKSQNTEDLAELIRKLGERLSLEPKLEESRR
Potassium voltage-gated channel subfamily KQT member 2 (Rattus norvegicus), sequence (O88943 whole entry, looked up): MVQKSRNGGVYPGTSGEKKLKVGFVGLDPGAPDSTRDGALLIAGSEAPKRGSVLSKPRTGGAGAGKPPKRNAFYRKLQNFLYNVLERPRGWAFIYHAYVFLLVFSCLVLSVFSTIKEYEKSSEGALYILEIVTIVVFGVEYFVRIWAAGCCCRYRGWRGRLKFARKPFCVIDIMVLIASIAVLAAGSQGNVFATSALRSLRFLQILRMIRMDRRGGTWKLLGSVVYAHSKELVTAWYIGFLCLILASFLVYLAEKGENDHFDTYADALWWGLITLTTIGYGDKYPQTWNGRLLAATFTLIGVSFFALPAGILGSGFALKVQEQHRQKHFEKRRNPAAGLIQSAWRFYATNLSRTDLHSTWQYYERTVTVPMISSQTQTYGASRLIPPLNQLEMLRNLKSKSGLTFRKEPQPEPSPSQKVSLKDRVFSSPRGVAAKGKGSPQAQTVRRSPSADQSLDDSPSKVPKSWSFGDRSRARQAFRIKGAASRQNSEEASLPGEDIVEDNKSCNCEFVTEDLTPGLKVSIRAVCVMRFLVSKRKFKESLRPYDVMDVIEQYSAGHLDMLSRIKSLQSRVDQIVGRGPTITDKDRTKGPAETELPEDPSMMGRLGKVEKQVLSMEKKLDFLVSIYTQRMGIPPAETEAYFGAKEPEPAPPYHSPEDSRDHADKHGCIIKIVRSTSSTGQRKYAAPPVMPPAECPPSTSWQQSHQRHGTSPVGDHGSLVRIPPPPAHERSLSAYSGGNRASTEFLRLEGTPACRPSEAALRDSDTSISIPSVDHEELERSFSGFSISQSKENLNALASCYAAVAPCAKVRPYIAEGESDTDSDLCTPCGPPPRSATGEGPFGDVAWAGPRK

CC(=O)C1=C(S(=O)(=O)c2ccc(C)cc2)CS(=O)(=O)C1
active: inhibition [5] 74% | inhibition [6] 39% | inhibition [13] 12.2% | potentiation [19] 200%
inactive: outcome [1] | outcome [2] | outcome [3] | outcome [4] | outcome [7] | outcome [8] | outcome [9] | outcome [10] | outcome [11] | outcome [12] | outcome [14] | outcome [15] | outcome [16] | outcome [17] | outcome [18]

COC(=O)[C@@]12CCCCN1[C@H](c1ccc(-c3cccc(Cl)c3)c(OC)c1)[C@H]1C(=O)N(C)C(=O)[C@H]12
active: potentiation [4] 27% | potentiation [14] 52.4%
inactive: outcome [1] | outcome [2] | outcome [3] | outcome [5] | outcome [6] | outcome [7] | outcome [20] | outcome [9] | outcome [10] | outcome [11] | outcome [12] | outcome [13] | outcome [15] | outcome [16]

O=C(O)c1ccc(Cl)cc1Nc1nc2cc(Cl)ccc2o1
active: inhibition [5] 98% | inhibition [13] 9.42% | potentiation [18] 24.5%
inactive: outcome [1] | outcome [2] | outcome [3] | outcome [4] | outcome [6] | outcome [7] | outcome [8] | outcome [9] | outcome [10] | outcome [11] | outcome [12] | outcome [14] | outcome [15] | outcome [16] | outcome [17] | outcome [19]

Cc1nc2c3cc(Cl)ccc3n(CCN3CCCCC3)c2s1
inactive: outcome [1] | outcome [2] | outcome [3] | outcome [4] | outcome [6] | outcome [7] | outcome [8] | outcome [10] | outcome [11] | outcome [12] | outcome [14] | outcome [15] | outcome [16] | outcome [17] | outcome [18] | outcome [19]
active: inhibition [5] 72% | inhibition [9] 39.5% | inhibition [13] 28.7%

CCCCCCCCCCCCOC(=O)C[N+](C)(C)C
active: inhibition [13] 37.5%
inactive: outcome [1] | outcome [2] | outcome [3] | outcome [4] | outcome [5] | outcome [6] | outcome [7] | outcome [8] | outcome [9] | outcome [10] | outcome [11] | outcome [12] | outcome [14] | outcome [15] | outcome [16]

Brc1ccccc1CN1CCN(Cc2c[nH]c3ccccc23)CC1
active: inhibition [5] 78% | inhibition [9] 55.5% | inhibition [13] 41.8%
inactive: outcome [1] | outcome [2] | outcome [3] | outcome [4] | outcome [6] | outcome [7] | outcome [8] | outcome [10] | outcome [11] | outcome [12] | outcome [14] | outcome [15] | outcome [16] | outcome [17] | outcome [18] | outcome [19]

CCCc1nc2oc3c(NCCN(C)C)ncnc3c2c2c1CCCC2
inactive: outcome [1] | outcome [2] | outcome [3] | outcome [4] | outcome [7] | outcome [8] | outcome [9] | outcome [10] | outcome [11] | outcome [12] | outcome [14] | outcome [15] | outcome [16] | outcome [17] | outcome [18] | outcome [19]
active: inhibition [5] 86% | inhibition [6] 37% | inhibition [13] 13.5%

CCCCn1c(SCC(=O)N2c3ccccc3Sc3ccccc32)nc2c1c(=O)n(C)c(=O)n2C
active: potentiation [3] 8% | potentiation [4] 97% | potentiation [14] 93.4%
inactive: outcome [1] | outcome [2] | outcome [5] | outcome [6] | outcome [7] | outcome [20] | outcome [9] | outcome [10] | outcome [11] | outcome [12] | outcome [13] | outcome [15] | outcome [16]

CCCC1(c2ccccc2)NC(=O)N(CC(=O)c2[nH]c(C)c(C(=O)OCC)c2C)C1=O (stereo not given)
active: potentiation [4] 18% | potentiation [14] 35.6%
inactive: outcome [1] | outcome [2] | outcome [3] | outcome [5] | outcome [6] | outcome [7] | outcome [20] | outcome [9] | outcome [10] | outcome [11] | outcome [12] | outcome [13] | outcome [15] | outcome [16]

O=[N+]([O-])c1cc(C(F)(F)F)ccc1NC1CCN(Cc2ccccc2)C1 (stereo not given)
inactive: outcome [1] | outcome [2] | outcome [3] | outcome [4] | outcome [5] | outcome [6] | outcome [7] | outcome [20] | outcome [9] | outcome [10] | outcome [11] | outcome [12] | outcome [13] | outcome [15] | outcome [16]
active: potentiation [14] 23.9%

O=Cc1cc(N=Nc2ccccc2Cl)ccc1O
active: inhibition [5] 91% | inhibition [13] 30.2% | activation [17] 237% | potentiation [18] 81% | potentiation [19] 248%
inactive: outcome [1] | outcome [2] | outcome [3] | outcome [4] | outcome [6] | outcome [7] | outcome [8] | outcome [9] | outcome [10] | outcome [11] | outcome [12] | outcome [14] | outcome [15] | outcome [16]

COc1ccc(Cl)cc1C(=O)NCCN(C)C
inactive: outcome [1] | outcome [2] | outcome [3] | outcome [4] | outcome [5] | outcome [6] | outcome [7] | outcome [20] | outcome [9] | outcome [10] | outcome [11] | outcome [12] | outcome [13] | outcome [15] | outcome [16]
active: potentiation [14] 13.6%

Cc1cccc(Cn2c(N3CCN(c4ccccc4)CC3)nc3c2c(=O)n(C)c(=O)n3C)c1
active: potentiation [4] 71% | potentiation [14] 59.2%
inactive: outcome [1] | outcome [2] | outcome [3] | outcome [5] | outcome [6] | outcome [7] | outcome [20] | outcome [9] | outcome [10] | outcome [11] | outcome [12] | outcome [13] | outcome [15] | outcome [16]

Oc1c(Br)cc(Br)cc1C=Nc1ccc2[nH]ncc2c1
active: inhibition [5] 68% | inhibition [13] 30.1% | activation [17] 184% | potentiation [18] 41.5%
inactive: outcome [1] | outcome [2] | outcome [3] | outcome [4] | outcome [6] | outcome [7] | outcome [8] | outcome [9] | outcome [10] | outcome [11] | outcome [12] | outcome [14] | outcome [15] | outcome [16] | outcome [19]
